# Laboratory results published in PubChem BioAssay (Tox21).
# Results filed as inconclusive are left out. A number with no mark means an inactive call. Activity calls are given as the source filed them. The call rests on the fitted dose curve; in most records, active means well fitted activation curve with a large enough effect in the repeat runs; inconclusive means weak or mixed curves; inactive means no such curve, though single readings can be large or run the other way.
# Target: Nuclear receptor subfamily 1 group I member 2 (Homo sapiens) (UniProt O75469)
# Experiment: Human pregnane X receptor (PXR) small molecule agonists, qHTS assay (AID 1346982); further: nearly all actives have a fitted effect of over 35% in size
# Conditions: PXR-Luc HepG2, CYP3A4 luciferase reporter, 24 h; series mostly up to 92.4 µM; activation: at the top concentration
# Summary of the method: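 Luminescence (ONE-Glo, 30 min RT) after 24 hr compound exposure of PXR-Luc HepG2 cells; cells rested 5 hr post-plating in 5% charcoal-stripped FBS medium.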
# On the % scale 0 is the no-effect control and ±100 the full control effect; potency means the concentration at half of the fitted maximal effect.
# Nuclear receptor subfamily 1 group I member 2 (Homo sapiens), sequence (O75469 whole entry, looked up): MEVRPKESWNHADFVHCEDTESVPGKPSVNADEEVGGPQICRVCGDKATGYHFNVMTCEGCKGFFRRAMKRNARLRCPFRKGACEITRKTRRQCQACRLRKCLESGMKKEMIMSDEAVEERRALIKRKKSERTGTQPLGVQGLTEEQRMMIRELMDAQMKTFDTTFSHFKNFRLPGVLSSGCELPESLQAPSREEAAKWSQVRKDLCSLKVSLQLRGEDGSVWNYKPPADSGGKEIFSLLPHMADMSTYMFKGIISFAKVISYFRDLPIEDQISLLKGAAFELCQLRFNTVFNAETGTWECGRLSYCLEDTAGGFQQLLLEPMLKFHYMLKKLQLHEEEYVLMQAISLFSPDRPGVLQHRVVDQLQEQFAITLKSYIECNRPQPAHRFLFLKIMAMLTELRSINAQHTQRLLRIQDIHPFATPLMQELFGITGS
SMILES,activation,Potency
NCCc1ccn[nH]1,-13.6% [at 42.5 µM],–
O=C(O)/C=C/c1ccccc1,11.1%,–
COc1ccc(/C=N/NC(=O)c2ccncc2)cc1OC,0.914% [at 42.5 µM],–
NS(=O)(=O)c1cc2c(cc1Cl)NC(C(Cl)Cl)NS2(=O)=O (configuration not stated),-20.4% [at 42.5 µM],–
Nc1ccc(/C=C/c2ccc(N)cc2S(=O)(=O)O)c(S(=O)(=O)O)c1,-2.19% [at 0.349 µM],–
Cc1c(C(C)C)c(=O)n(-c2ccccc2)n1C,18.3% [at 42.5 µM],–
O=C(CN1CCN(Cc2ccc3c(c2)OCO3)CC1)N1c2ccccc2Sc2ccccc21,–,11.9 µM (active)
COc1cc([N+](=O)[O-])ccc1N,-34.7%,–
Nc1ccc(S(=O)(=O)Nc2ccccn2)cc1,-3.75% [at 42.5 µM],–
OC(CCN1CCCCC1)(c1ccccc1)c1ccccc1,28.4% [at 42.5 µM],–
CC(C)(CO)[C@@H](O)C(=O)NCCCO,-5.04% [at 42.5 µM],–
COCC(=O)Nc1c(I)c(C(=O)NCC(O)CO)c(I)c(C(=O)N(C)CC(O)CO)c1I (configuration not stated),-5.1% [at 42.5 µM],–
O=c1cc(O)c(Cl)c[nH]1,-4.37% [at 42.5 µM],–
COc1cc2c3cc1Oc1cc(ccc1O)C[C@@H]1c4c(cc(OC)c(O)c4Oc4ccc(cc4)C[C@@H]3N(C)CC2)CC[N+]1(C)C,-17% [at 42.5 µM],–
O=C(/C=C/c1ccccc1)NCCO,-8.72% [at 42.5 µM],–
CCCCCCCCCCCCC1CO1 (configuration not stated),7.66%,–
CCNC(=O)/C=C/c1cccc(Br)c1,–,26.6 µM (active)
CCCCOC(=O)[C@@H](C)Oc1ccc(Oc2ccc(C(F)(F)F)cn2)cc1,5.22%,–
NS(=O)(=O)c1cc2c(cc1Cl)NC(CC1CCCC1)NS2(=O)=O (configuration not stated),3.03% [at 42.5 µM],–

SMILES,activation,Potency
CC(=O)N(CC(O)CO)c1c(I)c(C(=O)NCC(O)CO)c(I)c(C(=O)NCC(O)CO)c1I (configuration not stated),-12% [at 42.5 µM],–
CNCc1ccccc1,6.12% [at 42.5 µM],–
CCCCOC(=O)C(=O)OCCCC,1.76%,–
NS(=O)(=O)c1ccc(Cl)c(S(N)(=O)=O)c1,-2.88% [at 42.5 µM],–
O=c1[nH]c(=O)c2[nH]c(=O)[nH]c2[nH]1,-5.05% [at 8.39 µM],–
CCC1Nc2cc(Cl)c(S(N)(=O)=O)cc2S(=O)(=O)N1 (configuration not stated),-12% [at 42.5 µM],–
Cc1oc(=O)oc1CN1CCN(c2cc3c(cc2F)c(=O)c(C(=O)O)c2n3C(C)S2)CC1 (configuration not stated),-8.51% [at 42.5 µM],–
COc1cc2c(Nc3ccc(Br)cc3F)ncnc2cc1OCC1CCN(C)CC1,6.37% [at 42.5 µM],–
NC(=O)C1(N2CCCCC2)CCN(CCCC(=O)c2ccc(F)cc2)CC1,-6.92% [at 42.5 µM],–
O=c1[nH]c(=O)c2ccccc2o1,-10.7% [at 42.5 µM],–
Nc1ccc(S(=O)(=O)NC(=O)c2ccccc2)cc1,-1.97% [at 42.5 µM],–
CC(=O)Nc1ncc([N+](=O)[O-])s1,-2.62% [at 42.5 µM],–
Cn1c(=O)c2c(ncn2CC2OCCO2)n(C)c1=O,-4.84% [at 42.5 µM],–
CN[C@@H]1[C@H](O)[C@H](NC)[C@H]2O[C@@]3(O)C(=O)C[C@@H](C)O[C@H]3O[C@@H]2[C@H]1O,-5.59% [at 42.5 µM],–
O=C(Nc1cccc(C2=NCCN2)c1)Nc1cccc(C2=NCCN2)c1,-0.413% [at 19 µM],–
Cc1ccc(S(=O)(=O)NC(=O)NC2CCCCCCC2)cc1,7.41% [at 42.5 µM],–
O=C(Oc1ccccc1C(=O)O)c1ccccc1O,-2.32% [at 42.5 µM],–
NC(=O)NC(=O)Cc1ccccc1,-6.18% [at 42.5 µM],–
